# Hits are enriched below; roughly 9% of the tested compounds scored in any of these assays.
# HP1b binding inh: HTS for Inhibitors of HP1-beta Chromodomain Interactions with Methylated Histone Tails. Chromobox protein homolog 1 (Homo sapiens), P83916. AlphaScreen HP1-beta / biotin-H3K9me3 peptide binding. Potency, µM (top dose mostly 114 µM), actives largely listed as inhibitors. 390,000 compounds, 0.56% hits. AID 540317, 2011; note: nearly all actives have a fitted effect of over 70% in size
#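 AlphaScreen: HP1-beta (50 nM) preformed 30 min with biotin-H3(1-18)K9me3 peptide (50 nM) in PBS pH 7.4, 0.01% Tween-20. Compound added for 30 min at RT, then streptavidin donor/nickel chelate acceptor beads (10 ug/mL) for 30 min.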
# BAZ2B block: qHTS Assay for Inhibitors of BAZ2B. 360,000 compounds, 4.4% hits. AID 504333, 2011. Bromodomain adjacent to zinc finger domain protein 2B (Homo sapiens), Q9UIF8. AlphaScreen BAZ2B-H3K14Ac peptide displacement. Potency, µM (series often up to 114 µM), actives largely listed as inhibitors; note: nearly all actives have a fitted effect of over 60% in size
#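 Inhibition is scored as reduced AlphaScreen emission. The BAZ2B/b-H3(5-23)K14Ac complex (50 nM each) in PBS pH 7.4, 0.01% Tween-20 meets compound (up to 110 uM) for 30 min at RT before bead addition.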
# JMJD2A Tudor: qHTS Assay for Inhibitors of JMJD2A-Tudor Domain. Lysine-specific demethylase 4A (Homo sapiens), O75164. AlphaScreen JMJD2A-Tudor / H3K4me3 peptide binding. Potency, µM (series often up to 114 µM), actives largely listed as inhibitors. 390,000 compounds, 4.4% hits; note: nearly all actives have a fitted effect of over 50% in size
# PLK1 PBD block: qHTS for Inhibitors of PLK1-PDB (polo-like kinase 1 - polo-box domain): Primary Screen | Serine/threonine-protein kinase PLK1 (Homo sapiens), P53350 | Plk1 PBD binding of FITC phosphopeptide, fluorescence polarization | Potency, µM, actives largely listed as inhibitors | 360,000 compounds, 2.8% hits | AID 720504, 2013; note: series mostly up to about 57 µM; nearly all actives have a fitted effect of over 65% in size
# 12-LOX inh: Primary qHTS assay for inhibitors of human arachidonate 12S-lipoxygenase (ALOX12): Round 2; Potency, µM (doses to about 108 µM), usual class: inhibitors; 580,000 compounds, 1.1% hits; Polyunsaturated fatty acid lipoxygenase ALOX12 (Homo sapiens), P18054; AID 1671190, 2021; purified 12hLO, xylenol orange hydroperoxide absorbance
# Target sequence (P18054 whole entry, looked up): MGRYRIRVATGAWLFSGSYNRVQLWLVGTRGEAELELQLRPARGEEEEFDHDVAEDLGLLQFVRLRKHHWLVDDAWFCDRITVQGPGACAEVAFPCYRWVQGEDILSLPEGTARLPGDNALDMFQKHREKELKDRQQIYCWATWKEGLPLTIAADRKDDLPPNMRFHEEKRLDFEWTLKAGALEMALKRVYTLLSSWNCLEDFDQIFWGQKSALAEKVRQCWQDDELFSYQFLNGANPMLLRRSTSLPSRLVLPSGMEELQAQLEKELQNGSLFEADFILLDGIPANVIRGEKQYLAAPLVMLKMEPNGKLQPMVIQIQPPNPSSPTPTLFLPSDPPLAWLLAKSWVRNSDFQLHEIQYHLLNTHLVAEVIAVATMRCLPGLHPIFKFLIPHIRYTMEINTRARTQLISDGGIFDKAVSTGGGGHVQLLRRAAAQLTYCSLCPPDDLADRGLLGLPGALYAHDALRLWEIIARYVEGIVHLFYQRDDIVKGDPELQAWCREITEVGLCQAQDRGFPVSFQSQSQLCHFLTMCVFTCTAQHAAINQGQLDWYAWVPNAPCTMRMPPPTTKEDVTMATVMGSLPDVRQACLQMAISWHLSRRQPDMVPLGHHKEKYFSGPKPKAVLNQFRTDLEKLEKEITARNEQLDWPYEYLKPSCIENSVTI
#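 Purified human 12hLO at 150 nM in 25 mM Hepes, 0.01% Triton X-100, pH 7.0, preincubated 15 min at room temperature with compound. Reaction started with 40 uM arachidonic acid, 30 min at room temperature. Hydroperoxide measured by Fe-xylenol orange, 573/405 nm absorbance ratio.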
# G9a block: qHTS Assay for Inhibitors of Histone Lysine Methyltransferase G9a. Histone-lysine N-methyltransferase EHMT2 (Homo sapiens), Q96KQ7. G9a H3K9 monomethylation, AlphaScreen, 2 h. Potency, µM (doses to about 102 µM), hits mostly inhibitors. 350,000 compounds, 8.8% hits; note: nearly all actives have a fitted effect of over 75% in size
#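 Compounds were preincubated with 20 nM G9a for 15 min, after which biotinylated H3K9 peptide (500 nM) and SAM (20 uM) started a 2 h room-temperature reaction. Monomethylated product was quantified by antibody-based AlphaScreen chemiluminescence.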
# Numbers stand for hits; 0 = inactive; ? = inconclusive; - = no result shown; ! = not active in a repeat; [ ] = remark or other dose. Calls come from the whole dose curve; as a rule, active = well fitted curve in the direction sought with a large enough effect; inconclusive = small, poorly fitted or top-dose-only effect, or another doubt; inactive = no such curve, though single readings can be large; an effect the other way counts as inactive or inconclusive.
SMILES,HP1b binding inh,BAZ2B block,JMJD2A Tudor,PLK1 PBD block,12-LOX inh,G9a block
COc1ccc(C(=O)NC(=S)NNC(=O)c2ccc3ccccc3n2)cc1,0,79µM,50µM,0,?,13µM
Cn1c(=O)c(=O)n(C)c2cc(N3CCOCC3)c(NS(=O)(=O)c3ccc([N+](=O)[O-])cc3)cc21,0,79µM,?,19µM,?,?
CC1=CCC2CC1C2(C)C (configuration not stated),-,-,-,-,-,0
C[C@@H](NCCCc1cccc(C(F)(F)F)c1)c1cccc2ccccc12,-,-,-,-,8.9µM!,?
Nc1nn(-c2cccc(F)n2)cc1-c1ccc(Cl)cc1,0,0,0,0,0,0
Oc1ccc[n+](/C=C\c2ccccc2)c1,0,0,0,0,0,0[2.33 µM]
CC1=C[C@H]2OC(=O)[C@@H](C)[C@H]2C[C@@H]2[C@H]1C[C@@H](O)[C@@]2(C)O,0,0,0,0,0,0
COc1cccc(/C=C/c2ccccn2)c1O,0,0,0[11.4 µM],27µM,0,0
O=[N+]([O-])c1ccc(-c2cn(-c3ccc(Cl)cc3)c(=S)[nH]2)cc1,0,0,0,0,0,?
O=c1c(-c2ccc(Cl)cc2)coc2c(CN3CCOCC3)c(O)ccc12,0,-,0[11.4 µM],19µM,0,0
O=C(CCN1C(=O)/C(=C/c2cccs2)SC1=S)Nc1ccccn1,0,?,0,0,0,3.2µM
CN1CCCC2(CC1)CCN(C(=O)c1c3c(nn1C)CCCC3)CC2,-,-,-,-,0,-
O=S(=O)(NCc1ccc2c(c1)OCO2)c1cccc(S(=O)(=O)N2CCOCC2)c1,0,0,0,0,?,39.8µM
COC(=O)C1=C(C)N(CC2CC2)C(=NCc2cc(OC)c(OC)c(OC)c2)N[C@H]1c1ccccc1,0,?,0,0,-,0[12.7 µM]
CN(C)/C=C/c1oc2ccc(O)cc2c1[N+](=O)[O-],0,25µM,0,0,0,50µM
NC(=O)c1c(NC(=O)c2ccccc2)sc2c1CCN(Cc1ccccc1)C2,0,0,0,0,0,0
CCN(CCCNC(=O)CNC(=O)c1nn(-c2ccc(OC)cc2)c(=O)c2ccccc12)c1cccc(C)c1,0,0,?,0,0,31.6µM
Cc1nonc1NC(=O)CSc1cn[nH]n1,0,0,0,0,0,50µM
Cc1n[nH]c(C)c1C(NC(=O)c1scc2c1OCCO2)C(=O)O (configuration not stated),-,-,-,-,0,-
CCOC(=O)CCNC(C)C1COc2ccccc2O1 (configuration not stated),0,0,2.82µM,29.9µM,?,2.24µM
COc1ccc(S(=O)(=O)NCC(c2ccc(N(C)C)cc2)N2CCc3ccccc32)cc1 (configuration not stated),?,?,22µM,-,0,13µM
CN1CCC2(CC1)CN(C(=O)c1ccccc1)Cc1ccccc1O2,-,-,-,-,0,-
O=C(NCCOc1ccccc1)c1cc(S(=O)(=O)N2CCOCC2)ccc1F,0,0,0,0,0,-
O=C(OCC12CC3CC(CC(C3)C1)C2)c1ccc(NCc2cc(O)ccc2O)cc1,16µM,-,50µM,0,16µM,-
CC(=O)NCc1ccc(C(=O)CCl)s1,0,?,0,5.97µM,?,?
SMILES,HP1b binding inh,BAZ2B block,JMJD2A Tudor,PLK1 PBD block,12-LOX inh,G9a block
CCN(CCCNC(=O)c1[nH]c(C)c(C(C)=O)c1C)c1cccc(C)c1,?,50µM,79µM,0,0,?
CC(C)(C)c1cc(Br)c(O)c(N=Nc2ccc(S(=O)(=O)N3CCOCC3)cc2)c1,?,7.9µM,5.6µM,0,0,14µM
Cc1cn2nc(C(=O)NCc3ccccc3C(F)(F)F)cc2c(N2CCSCC2)n1,-,-,-,-,0,-
Cc1ccc(-c2ccc3c(c2)O[C@H](CN(C)Cc2cncnc2)[C@@H](C)CN([C@H](C)CO)S3(=O)=O)cc1,-,-,-,0,0,-
O=C(O)c1csc(-c2cccc(Cl)c2)n1,0,0,0[11.4 µM],27µM,0,40µM
O=C(NCc1ccco1)C1CC(c2cccc([N+](=O)[O-])c2)=NO1 (configuration not stated),0,0,0,0,0,0
O=C(CN1CCCCCC1)Nc1ccccc1,?,50µM,8.9µM,0,0,4µM
CC(=O)N1CCN(C(=O)C[C@@H]2CCNC[C@@H]2Cc2cc(-c3ccccc3)on2)CC1,-,-,-,-,0,-
COC1=C(Nc2ccc(OC)cc2)C(=O)C(OC)=C(Nc2ccc(OC)cc2)C1=O,0,-,0,0,0,-
CC1(C)Nc2cccc3cccc(c23)N1,0,-,0,0,?,-
CCN(CC)S(=O)(=O)c1ccc2c(c1)nc(SCn1nnc3ccccc3c1=O)n2CC,0,0,0,?,0,45µM
COc1ccc(Nc2nc3ccccc3nc2NS(=O)(=O)c2cccc3nsnc23)cc1,-,-,-,-,0,-
CCc1cnc2c(c1SC(C(C)=O)C(=O)N(C)C)c(=O)n(C)c(=O)n2C (configuration not stated),?,0,28µM,-,?,4.5µM
O=C(NCc1ccccc1C(F)(F)F)c1cccc2c1C(=O)c1ccc(N3CCOCC3)cc1S2(=O)=O,0,-,0,0,0,-
CCN1CCOC(=O)C1CC(=O)Nc1ccc(Br)cc1 (configuration not stated),0,0,0,-,0,2.5µM
CC1CCCCN1C(=O)COC(=O)C1CCN(S(=O)(=O)c2c(Cl)cccc2Cl)CC1 (configuration not stated),0,0,0,0,0,-
CCOC(=O)c1c(NC(=O)c2noc(C)c2[N+](=O)[O-])sc(C(C)=O)c1C,0,0,0,24µM,0,40µM
Cc1cccc(C)c1NC(=O)C1c2cccc[n+]2CC(=O)N1Cc1ccc2c(c1)OCO2 (configuration not stated),0,0,0,0,?,8.9µM
CCCCN(CC)C(=O)/C=C/c1cccc([N+](=O)[O-])c1,0,0,0[11.4 µM],27µM,0,0
Cc1ncc(CO)c2c1OC(C)(C)OC2,0,0,0,0,0,0
COc1ccccc1C(=O)n1nc(-c2ccco2)nc1NCc1ccc(Cl)cc1,0,?,0,-,0,?
COc1ccc(C(=O)N2CCCC(Cn3c(C)nc4cccnc43)C2)c(OC)c1 (configuration not stated),-,-,-,-,0,-
Cc1cccc(CCNC(=O)C2CCN(c3nc4ccccc4nc3C(F)(F)F)CC2)c1,0,0,0,-,0,0
CCOc1ccc(NC(=O)Nc2cc(OCC(F)(F)F)cc(OCC(F)(F)F)c2)cc1,0,0,0,0,0,0
